NPSR antagonist: antagonists of human neuropeptide S receptor cAMP signaling | hit rate 1% among 220,000 | Q6W5P4 | Potency, µM (titrated, usually from 38.3 µM), without a hit: at the highest dose activity change, negative = inhibition, hits mostly inhibitors | CHO-NPSR cells, cAMP TR-FRET, antagonist mode; note: potency is the fitted concentration of half-maximal effect; nearly all actives have a fitted effect of over 50% in size
Target sequence (Q6W5P4 whole entry, looked up): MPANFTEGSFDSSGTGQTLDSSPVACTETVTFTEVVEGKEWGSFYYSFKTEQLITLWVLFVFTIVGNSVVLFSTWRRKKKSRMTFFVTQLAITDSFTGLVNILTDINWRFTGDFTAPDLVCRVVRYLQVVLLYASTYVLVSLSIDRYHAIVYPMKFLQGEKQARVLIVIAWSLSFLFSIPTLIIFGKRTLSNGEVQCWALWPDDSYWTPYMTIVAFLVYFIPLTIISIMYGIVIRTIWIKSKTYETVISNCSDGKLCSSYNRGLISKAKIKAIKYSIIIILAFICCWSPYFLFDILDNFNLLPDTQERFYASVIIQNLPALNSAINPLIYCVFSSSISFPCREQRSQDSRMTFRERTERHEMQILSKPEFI
ALDH1A1 inh: ALDH1A1 (human) enzyme inhibition; hit rate 7.3% among 220,000; P00352; Purified ALDH1A1, NADH fluorescence, propionaldehyde substrate; Potency, µM (series often up to 75.3 µM), without a hit: top-dose activity, negative = inhibition, usual class: inhibitors; active = well fitted inhibition curve with a large enough effect, not every such curve was filed as active; inconclusive = small, poorly fitted or top-dose-only effect, or another doubt; inactive = no such curve, though single readings can be large or run the other way;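 note: potency is the fitted concentration of half-maximal effect; plate controls were no enzyme wells and a reference inhibitor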
JMJD2E inh: blocks human JMJD2E demethylase activity; AID 2147; Potency, µM (doses to about 57.1 µM), inactives show at the highest dose activity change, negative = inhibition, actives largely listed as inhibitors; hit rate 1.6% among 230,000; JMJD2E catalytic domain, FDH-coupled NADH fluorescence (FDH is formaldehyde dehydrogenase); B2RXH2; active = well fitted inhibition curve with a large enough effect, not every such curve was filed as active; inconclusive = small, poorly fitted or top-dose-only effect, or another doubt; inactive = no such curve, though single readings can be large or run the other way;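 note: potency is the fitted concentration of half-maximal effect; 0% = wells with enzyme and -100% = buffer wells without enzyme; nearly all actives have a fitted effect of over 50% in size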
Sfp inh: inhibitors of Bacillus subtilis Sfp phosphopantetheinyl transferase; Biochemical Sfp PPTase activity, qHTS; Potency, µM, for inactives: largest response in the series, negative = inhibition, hits mostly inhibitors; Q9F4F7; hit rate 3.5% among 310,000;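 note: the enzyme is Sfp with the accession as filed and its product quenches rhodamine fluorescence; potency is the fitted concentration of half-maximal effect; 0% = enzyme reaction without inhibitor and -100% = no enzyme wells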
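Sfp 15 nM + cpd, 15 min RT; start w/ rhodamine-CoA 5 uM, BHQ-2-YbbR 12.5 uM (final); 50 mM Hepes pH 7.6, 10 mM MgCl2, 0.01% NP-40, 0.01% BSA; read 525/598 nm at 0 and 30 min.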
Coupling enz: inhibits coupling enzyme system, counter-screen for aldolase hits; hit rate 0.67% among 290,000; activity change, negative = inhibition, % at 58.2 µM, hits read low; coupling enzyme system counterscreen, AmpLite Red fluorescence; in the data active = activity change below about -30%
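Fluorescence at 525 nm excitation and 598 nm emission measured inhibition of the coupled detection system without aldolase. Compounds (at 57.5 uM final) were preincubated 10 min at room temperature with coupling enzyme reagent before a 20 min substrate/AmpLite Red step.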
GoLoco inh red: blocks human Gai1 binding to RGS12 GoLoco peptide, red readout | hit rate 0.44% among 230,000 | Potency, µM (titrated, usually from 61.6 µM), for the others: at the top dose activity, negative = inhibition, most hits filed as inhibitors | Gai1:RGS12 GoLoco peptide FP, rhodamine, 10 min; active = well fitted inhibition curve with a large enough effect, not every such curve was filed as active; inactive = no such curve, though single readings can be large or run the other way; note: potency is the fitted concentration of half-maximal effect; nearly all actives have a fitted effect of over 30% in size
Target sequence (P63096 whole entry, looked up): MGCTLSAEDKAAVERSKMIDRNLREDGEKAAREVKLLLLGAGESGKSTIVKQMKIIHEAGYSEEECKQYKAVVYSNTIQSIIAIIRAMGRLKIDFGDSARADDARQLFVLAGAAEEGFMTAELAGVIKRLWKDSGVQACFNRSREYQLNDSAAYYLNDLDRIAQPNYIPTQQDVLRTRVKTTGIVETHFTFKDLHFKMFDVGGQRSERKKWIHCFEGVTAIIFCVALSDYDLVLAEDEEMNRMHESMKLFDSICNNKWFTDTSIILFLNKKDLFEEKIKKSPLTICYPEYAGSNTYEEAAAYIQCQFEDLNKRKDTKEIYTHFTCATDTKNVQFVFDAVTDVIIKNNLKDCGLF
* = called active by the depositor; u = inconclusive; x = no result shown; [ ] = dose if it differs, or a comment. In the library only some 8.5% were active in any assay of this set; here they are far more common. Unless noted, calls come from the whole dose curve; as a rule, active = well fitted curve in the direction sought with a large enough effect; inconclusive = small, poorly fitted or top-dose-only effect, or another doubt; inactive = no such curve, though single readings can be large; an effect the other way counts as inactive or inconclusive. Unless noted, % is set by controls: 0 for no effect and ±100 for the full control effect.

SMILES	NPSR antagonist	ALDH1A1 inh	JMJD2E inh	Sfp inh	Coupling enz	GoLoco inh red
Cc1cc2cc(CNS(=O)(=O)c3ccc4ccccc4c3)ccc2n1C	u	14µM*	-28%	-24%	-6	-62%
CC(=O)NC(Cc1c[nH]c2ccccc12)C(=O)OCC(=O)Nc1ccc2c(c1)OCO2 (stereo not drawn)	-12%[46.1 µM]	5µM*	0%	-5%	-1	-21%
COc1ccc(/C=C/C(=O)N2CCCc3ccccc32)c(OC)c1	x	x	x	-11%	-3	x
Cc1ccc(/C=C(\NC(=O)c2ccccc2)C(=O)NCCc2ccccn2)o1	1%	22µM*	5%	-31%	-1	43%
CCOC(=O)c1ccc(N2C(=O)C3CC=CCC3C2=O)cc1 (stereo not drawn)	-9%[46.1 µM]	-3%	6%	4%	-3	5%
COC(=O)c1c(-c2c(Cl)cccc2Cl)noc1C(=O)NNC(=O)N(C)C	6%	x	-4%	0%	-4	4%
O=C(NNC(=S)Nc1cccc(C(F)(F)F)c1)c1ccc(Cl)cc1Cl	15%	20µM*	-10%	1%	5	11%
C=CCN1C(=O)CN=C1Nc1cc(C)ccc1C	u	3.5µM*	6%	-11%	3	-2%
Clc1ccc(SCCCCN2CCNCC2)cc1	20%	-3%	-5%	4%	1	-7%
Nc1nc(SCC(=O)N2CCCc3ccccc32)[nH]c(=O)c1-c1ccccc1	-8%[46.1 µM]	22µM*	-7%	-3%	-11	0%
C=CCN1C(=O)CS/C1=N\N=C\c1cccc([N+](=O)[O-])c1	4%	u	6%	1%	1	-10%
COc1cc(/C=N/n2c(-c3cc(C)[nH]n3)n[nH]c2=S)cc(OC)c1OC	10%	-3%	-10%	32µM*	2	14%
Cc1cccc(-c2ocnc2C(=O)Nc2ccccc2NC(=O)c2ccccn2)c1	x	x	x	45µM*	-1	x
COCCN(C(=S)Nc1ccc(OC)c(Cl)c1)C1CCN(C(C)C)CC1	21%	-12%	3%	40µM*	0	-2%
Cc1cc(NC(=S)N(CCCN2CCOCC2)Cc2ccco2)ccc1Cl	-7%	-13%	9%	-21%	-3	5%
NNC(=O)c1sc(-c2ccccc2)cc1N	1%	28µM*	u	6%	-1	10%
Cc1ccccc1/C=N/n1c(-c2ccccn2)n[nH]c1=S	13%	x	-14%	35µM*	-6	14%
Cc1ccc(NC(=O)CCC(=O)NNC(=S)Nc2ccccc2)c(C)c1	16%	8.9µM*	6%	10%	0	-2%
CCCS(=O)(=O)c1nc(S(=O)(=O)c2ccc(C)cc2)c(NCc2ccccn2)s1	-20%	14µM*	-7%	-4%	-1	5%
O=C(/C=C/c1ccc2c(c1)OCO2)c1ccccn1	-13%	x	u	32µM*	-16	10%
O=C(CCN1CCC(c2ccccc2)C1)c1ccc2c(c1)OCCO2 (stereo not drawn)	-13%[46.1 µM]	0.11µM*	18µM*	50µM*	1	-2%
CCOc1cc(N2CCOCC2)c(OCC)cc1NC(=O)CSc1ncccn1	4%	u	-5%	0%	4	-8%
Cc1cccc(NC(=O)c2cc3ccccc3oc2=O)c1	x	x	x	11%	0	x
CCc1nc(N2CCN(Cc3ccc4c(c3)OCO4)CC2)c2oc3ccccc3c2n1	u	u	u	35µM*	1	-2%
CCCN1C(=O)/C(=C/c2c(NCCCOCC)nc3c(C)cccn3c2=O)SC1=S	-9%[46.1 µM]	-2%	-3%	-5%	0	269%
SMILES	NPSR antagonist	ALDH1A1 inh	JMJD2E inh	Sfp inh	Coupling enz	GoLoco inh red
CNC(=O)CSc1nc2ccccc2c(=O)n1-c1cc(OC)ccc1OC	4%	x	-22%	5%	2	1%
COC(=O)c1c(NC(=O)CN2CCN(c3ncccn3)CC2)sc(C(N)=O)c1C	x	x	x	-4%	-1	x
COc1cc(NC(=S)NC(=O)c2c(OC)cccc2OC)ccc1NC(=O)c1cccs1	-6%[46.1 µM]	-8%	1%	18%	-1	5%
Clc1ccc(-c2nnc(-c3ccccc3)o2)c(Cl)c1	u	32µM*	-24%	-10%	0	1%
O=C(CCCCl)Oc1ccc2cc(-c3ccc4ccccc4n3)c(=O)oc2c1	1%	u	u	0%	1	-10%
Cc1ccc(S(=O)(=O)NCCCCCC(=O)Nc2ccccn2)cc1	-12%[46.1 µM]	22µM*	5%	1%	1	-1%
COc1cc(SC)ccc1C(=O)NCCNC(=O)c1nonc1N	x	x	x	16%	2	x
O=S(=O)(Nc1ccc(C(F)(F)F)cn1)c1ccccc1	15%	x	-9%	7%	4	-1%
O=C1CC2(CCN(C(=O)C(=O)c3c[nH]c4ccccc34)CC2)Oc2ccccc21	x	x	x	9%	0	x
CCN1CCN(C(=O)c2cc(-c3cccnc3)nc3ccc(Br)cc23)CC1	13%[46.1 µM]	-9%	-2%	14%	3	0%
O=C(NC(=S)Nc1ncccn1)c1ccccc1Cl	14%	-2%	4%	32µM*	-10	-3%
CC(=O)Nc1ccc(NC(=O)COC(=O)Cc2c[nH]c3ccccc23)cc1	3%	14µM*	3%	5%	2	7%
COc1ccc(CNC(=O)/C=C/c2ccc(S(=O)(=O)NCc3ccco3)cc2)cc1OC	-18%	45%	10%	12%	2	18%
CN(C)c1ccc(N2C(=O)CC(Sc3ccccc3C(=O)O)C2=O)cc1 (stereo not drawn)	11%	1.3µM*	0%	45µM*	9	-19%
O=S(=O)(Nc1cccc(S(=O)(=O)N2CCCCCC2)c1)c1ccccc1	-2%	2µM*	-9%	9%	1	-13%
CCOC(=O)c1cc(CC)sc1NC(=O)c1cc([N+](=O)[O-])ccc1N1CCOCC1	10%[46.1 µM]	u	-2%	0%	3	-1%
Cc1[nH]nc2c1C(c1ccc(-c3ccccc3C#N)o1)C(C#N)=C(N)O2 (stereo not drawn)	-2%[46.1 µM]	11µM*	u	22µM*	-24	x
CC(=O)c1ccc(OC(=O)CCc2ccccc2)cc1	x	x	x	7%	3	x
O=C(CCN1C(=O)S/C(=C\c2ccccc2)C1=O)Nc1ccc(S(=O)(=O)Nc2nccs2)cc1	-19%[46.1 µM]	u	2%	8%	5	26%
CCCC(C(=O)NC(C)(C)C)N(Cc1ccc(F)cc1)C(=O)c1snc(C(N)=O)c1N (stereo not drawn)	x	x	x	20%	-1	x
CC(C)(C)c1cc(NC(=O)COC(=O)c2ccc3c(=O)n4c(nc3c2)CCC4)n(-c2ccccc2)n1	-8%[46.1 µM]	4µM*	-10%	10%	5	-1%
CC(=O)NC1C(=O)N(CCc2ccccc2)c2ccc(Br)cc21 (stereo not drawn)	-17%[46.1 µM]	u	-2%	-18%	-5	-2%
CCN(CC)S(=O)(=O)c1ccc(OC)c(-n2cnnn2)c1	-6%	7.9µM*	u	-10%	0	-3%
COc1ccc(C(=O)COc2ccc(C)cc2NC(C)=O)cc1	-14%	x	-3%	15%	-2	2%
Cc1cncc(C(=O)O)[n+]1[O-]	x	x	x	-17%	x	x
COc1ccccc1NS(=O)(=O)c1cc(NC(=O)Nc2ccccc2)ccc1N1CCCCC1	-11%	18µM*	u	u	-1	4%

Source: PubChem BioAssay (National Center for Advancing Translational Sciences (NCATS))
